From PubChem BioAssay (NCI) come the findings set out here.

Among the test systems are NCI-H23 lung; NCI-H226 lung; NCI-H322M lung; HOP-62 NSCLC; NCI-H460 lung; HOP-92 NSCLC; NCI-H522 lung; A549/ATCC NSCLC; 786-0 renal; COLO 205 colon.
Holding throughout (assay): NCI-60 one-dose screen, 48 h (100 = growth as untreated, 0 = no growth, -100 = all killed)
What all share (conditions): 10 µM unless noted

The structures appear in SMILES notation. This is part of a sample that, as a whole, favours compounds with a hit. Of some 83,000 tested, about 20% had one in any assay.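 Treatment: one concentration, 48 hours, 96-well format. Scoring: percent growth, with anything below 10 considered active.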 A number with no mark means an inactive call. Activity calls are given as the source filed them.

For `CC(=O)c1ccc2c(c1)C1C=CCC1[C@H](c1cc3c(cc1Br)OCO3)N2` (stereo not given in full), the growth in the test on NCI-H23 lung was 27.1%; in the test on NCI-H226 lung, 22.1%; in the test with NCI-H322M lung, 64.8%; with HOP-62 NSCLC it was 32.1%; with NCI-H460 lung, 7.92% (active); with HOP-92 NSCLC it was 16%. For the same molecule, the growth with NCI-H522 lung is -10.7% (active); in the test with A549/ATCC NSCLC, 23.4%; in the test on 786-0 renal it was 10.9%; with COLO 205 colon, -14% (active).
For the molecule `Nc1ccc(S(=O)(=O)Nc2cc(I)cc(I)c2)cc1`, the growth in the test on NCI-H23 lung was 93.6%; in the test on NCI-H226 lung it was 113%; with NCI-H322M lung it was 94.8%; with HOP-62 NSCLC it was 91.1%; with NCI-H460 lung, 109%; in the test with HOP-92 NSCLC, 79.2%. Also, the growth in the test on NCI-H522 lung is 90.1%; with A549/ATCC NSCLC it was 112%; in the test on 786-0 renal, 95.5%; with COLO 205 colon it was 123%.
As to `CCOC(=O)CSc1nnc(-c2cc3c([nH]c4ccccc43)c(-c3cccc(O)c3)n2)n1-c1ccc(C)cc1`, the growth is 97% with NCI-H23 lung; 100% with NCI-H226 lung; 95.2% in the test on NCI-H322M lung; 88.3% with HOP-62 NSCLC; 103% with NCI-H460 lung; 48.9% in the test with HOP-92 NSCLC. Also, the growth in the test with NCI-H522 lung is 47.1%; in the test with A549/ATCC NSCLC it was 98.5%; with 786-0 renal, 88.7%; in the test on COLO 205 colon it was 95.1%.
For the molecule `O=C(CSc1nnc(-c2cc3c([nH]c4ccccc43)c(-c3cccc(O)c3)n2)n1-c1ccccc1)c1ccccc1`, the growth in the test on NCI-H23 lung was 80.2%; in the test with NCI-H226 lung, 93.4%; in the test with NCI-H322M lung, 89.7%; in the test on HOP-62 NSCLC, 59.3%; in the test on NCI-H460 lung it was 65.3%; with HOP-92 NSCLC, 67.6%. Besides, the growth was 23% in the test on NCI-H522 lung, 69.9% in the test on A549/ATCC NSCLC, 18.8% with 786-0 renal and 105% with COLO 205 colon.
For the molecule `CC1(C)N=C(N)N=C(N)N1c1ccc(F)c(C(F)(F)F)c1`, the growth in the test with NCI-H23 lung is 29.4%; in the test with NCI-H226 lung, 54.1%; in the test with NCI-H322M lung it was 51.9%; in the test on HOP-62 NSCLC, 21.7%; in the test with NCI-H460 lung, 21.6%; in the test on HOP-92 NSCLC it was 45.4%. Moreover, the growth was -8.07% (active) in the test on NCI-H522 lung, 9.86% (active) in the test on A549/ATCC NSCLC, -4.42% (active) with 786-0 renal and 79.8% with COLO 205 colon.
Regarding `N#CC1=C(N)Oc2c(ccc3ccccc23)C1c1cc(=O)oc2ccc(Cl)cc12` (stereo not given), the growth in the test on NCI-H23 lung was 32.9%; with NCI-H226 lung, 98.3%; in the test on NCI-H322M lung, 44.2%; in the test on HOP-62 NSCLC, 33.3%; in the test with NCI-H460 lung, 8.96% (active); in the test on HOP-92 NSCLC, 87.5%. Besides, the growth with NCI-H522 lung is 5.22% (active); in the test on A549/ATCC NSCLC it was 26.6%; in the test with 786-0 renal, 29.4%; with COLO 205 colon it was -16.4% (active).
For `Cc1nc(N)nc(SCc2ccccc2)c1Br`, the growth with NCI-H23 lung is 93.7%; in the test on NCI-H226 lung, 83.7%; in the test with NCI-H322M lung, 70.3%; in the test with HOP-62 NSCLC, 83.1%; in the test with NCI-H460 lung, 104%; in the test with HOP-92 NSCLC, 79.4%. In addition, the growth is 66.7% in the test on NCI-H522 lung, 73.4% in the test on A549/ATCC NSCLC, 88.9% in the test with 786-0 renal and 105% in the test on COLO 205 colon.
`COc1ccccc1S(=O)(=O)Nc1ccc2c3c(cc(-c4cnn(C)c4)nc13)C(=O)N2C`: the growth with NCI-H23 lung is 46.6%; with NCI-H226 lung, 61.9%; with NCI-H322M lung, 47.4%; in the test with HOP-62 NSCLC it was 33.3%; in the test with NCI-H460 lung, 46.9%; in the test on HOP-92 NSCLC it was 27.4%. Also, the growth was 36% with NCI-H522 lung, 38.6% with A549/ATCC NSCLC, 43.8% in the test on 786-0 renal and 15.8% in the test with COLO 205 colon.
On to `C#C[C@H](O)/C=C/CCCCCCC#C[C@H](O)CC[C@@H](O)C#CCCCCCC/C=C/[C@@H](O)C#C`, for which the growth with NCI-H23 lung is 51%; with NCI-H226 lung, 116%; in the test on NCI-H322M lung it was 96.3%; in the test on HOP-62 NSCLC, 85.3%; in the test with NCI-H460 lung it was 97.4%; with HOP-92 NSCLC, 11.9%. In addition, the growth in the test on NCI-H522 lung is -72.7% (active); with A549/ATCC NSCLC, 91.1%; in the test on 786-0 renal it was 64.6%; in the test on COLO 205 colon it was 79.8%.
On to `CCOc1ccc(NC(=O)Nc2cc(C(C)C)ccc2C)cc1`, for which the growth is 79.2% in the test with NCI-H23 lung; 92.8% in the test on NCI-H226 lung; 90.8% in the test on NCI-H322M lung; 95% with HOP-62 NSCLC; 106% in the test with NCI-H460 lung; 55.1% in the test with HOP-92 NSCLC. Moreover, the growth in the test with NCI-H522 lung was 46.4%; in the test with A549/ATCC NSCLC, 36.6%; in the test with 786-0 renal it was 13%; with COLO 205 colon, 98.7%.
For the molecule `CCCC(=O)Oc1ccc(/C(=C(\C)c2ccc(Cl)cc2)c2ccc(OCCN(CC)CC)cc2)cc1`, the growth is -33.4% (active) in the test on NCI-H23 lung; 68.4% in the test on NCI-H226 lung; 24.1% in the test with NCI-H322M lung; -57.1% (active) in the test on HOP-62 NSCLC; -83.9% (active) in the test with NCI-H460 lung; -13.1% (active) in the test on HOP-92 NSCLC. The growth was -55% (active) in the test with NCI-H522 lung, -51% (active) in the test with A549/ATCC NSCLC, -89.6% (active) in the test on 786-0 renal and -84% (active) in the test with COLO 205 colon.
Consider `O=C(Nc1ccc(-n2cc(-c3ccncc3)c(-c3ccc(O)c(Cl)c3)n2)cc1)c1ccc(Cl)c(Cl)c1`, for which the growth in the test with NCI-H23 lung was 43.7%; with NCI-H226 lung it was 74.6%; in the test with NCI-H322M lung, 71.5%; with HOP-62 NSCLC it was 27.5%; in the test on NCI-H460 lung, 22.3%; in the test with HOP-92 NSCLC it was 14.9%. Further, the growth with NCI-H522 lung is 26.3%; in the test on A549/ATCC NSCLC, 33.1%; in the test on 786-0 renal it was -41.6% (active); with COLO 205 colon, 64.9%.
`CCN1CCN(Cc2ccc(NC(=O)Nc3cccc(-n4ccc5c(NC(=O)c6ccccc6)nccc54)c3)cc2C(F)(F)F)CC1`: the growth with NCI-H23 lung is 92.4%; with NCI-H226 lung it was 99.5%; in the test on NCI-H322M lung, 101%; in the test on HOP-62 NSCLC, 72.6%; in the test with NCI-H460 lung it was 96.3%; in the test on HOP-92 NSCLC, 60.5%. The growth was 45.6% in the test with NCI-H522 lung, 86.9% in the test on A549/ATCC NSCLC, 108% with 786-0 renal and 65.7% in the test on COLO 205 colon.
